For orientation: inhibition means the change of the read-out against control, counted positive when it falls.

This is an account of results in PubChem BioAssay AID485317 (Broad Institute, 2010).

Among all 290,000 compounds or so, about 11,000 (3.8%) were called active. The full list was thinned out, with actives kept by preference. A number with no mark means an inactive call.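 How the source made its calls: active means mean replicate inhibition above about 79%, with every replicate also reaching it (limit read from the data); inconclusive means only one of the two criteria met; inactive means mean below limit and not every replicate reaching it.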

This assay deals with FAD-linked sulfhydryl oxidase ALR (Homo sapiens) (UniProt P55789). As to the kind of experiment: inhibitors of human ALR sulfhydryl oxidase, primary screen, biochemical, H2O2 detection, HRP-luminol luminescence, single point (AID 485317). Conditions: purified ALR, DTT oxidation, active compounds read high, concentration not given here.
Sequence of FAD-linked sulfhydryl oxidase ALR (Homo sapiens) (P55789 whole entry, looked up): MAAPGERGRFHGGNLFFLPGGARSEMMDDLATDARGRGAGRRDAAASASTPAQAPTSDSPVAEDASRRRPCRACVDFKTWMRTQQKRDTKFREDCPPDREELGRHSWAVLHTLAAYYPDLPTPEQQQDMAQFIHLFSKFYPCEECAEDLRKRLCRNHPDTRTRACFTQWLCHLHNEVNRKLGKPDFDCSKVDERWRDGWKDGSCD
For `COc1ccc(S(=O)(=O)N(C)C[C@H]2Oc3ccc(NS(=O)(=O)c4cccs4)cc3CC(=O)N([C@H](C)CO)C[C@H]2C)cc1`, the inhibition was -0.0995%.
Consider `NNC(=O)COc1ccc(C2SCCS2)cc1`, for which the inhibition is 89.6% (active).
The result for `CCC(C)c1ccccc1N1CC(C(=O)N2CCN(S(=O)(=O)c3ccc(F)cc3)CC2)CC1=O` (stereo not drawn) reads 1.3%; that for `Nc1cccnc1Sc1ccccc1`, -14.3%.
Turning to `CCOc1ccc(C(=O)NCC(=O)N2CCCCCCC2)cc1OCC`, the inhibition is -5.97%.
For the compound `N#Cc1ccc(CN2CCN(CC(=O)Nc3ccccc3C(=O)NC3CC3)CC2)cc1`, the inhibition is -2.66%.
On to `Cc1[nH]n(-c2cccc(Cl)c2)c(=O)c1-c1ccc(Cl)cc1`, for which the inhibition is 32.9%.
As to `O=C(CCc1ccc(S(=O)(=O)N2CCOCC2)cc1)OCC(=O)c1ccc(Br)cc1`, the inhibition was 3.41%.
With `Cc1ccc(-c2nn(-c3ccccc3)cc2CN(Cc2ccccc2)C(=O)CCC(=O)O)o1`, the inhibition is 97.6% (active).
As to `COc1ccc(S(=O)(=O)Nc2ccc3c(c2)OCO3)cc1Cl`, the inhibition was 9.92%.
Take `COc1cccc(CNC(=O)COC(=O)CN2C(=O)NC3(CCCCC3C)C2=O)c1` (stereo not drawn): the inhibition is 2.16%.
For `C=CC[C@@H](CC(=O)NCCO)C(=O)N[C@H](C)COC(=O)[C@@H](CC=C)CC(=O)OC(C)(C)C`, the inhibition is 4.16%.
As for `CCCCn1c(N)c(N(CC(C)C)C(=O)C2CSC3(C)CCC(=O)N23)c(=O)[nH]c1=O` (stereo not drawn), the inhibition is -0.99%.
As to `COCC(=O)N=Nc1c(O)[nH]c2ccccc12`, the inhibition was -3.07%.
With `COc1ccc(-c2cnc(SCCNC(=O)c3ccc4c(c3)OCO4)[nH]2)cc1`, the inhibition was 14.2%.
Regarding `CC(=O)Nc1cccc(C(=O)OCC(=O)c2ccc3c(c2)OCO3)c1`, the inhibition is -2.29%.
Turning to `CC(C)c1ccc(/C=C/C(=O)NNC(=O)c2cccnc2)cc1`, the inhibition was 3.18%.
Regarding `NCCCCCC(=O)N/N=C/c1ccc2nccnc2c1`, the inhibition is 0.997%.
The result for `CC(=O)C(CC(=O)N1CCCC1)C(=O)Nc1ccc(Cl)cc1` (stereo not drawn) reads 23.9%; that for `CCOC(=O)c1c(-c2ccc(-c3ccccc3)cc2)csc1NC(=O)CCC(=O)O`, 60.9%; that for `Cc1ccc2nc(N3C(=O)C(O)=C(C(=O)c4ccco4)C3c3cccc(O)c3)sc2c1` (stereo not drawn), 71.5%.
As to `C=CCOc1cccc(C2C(C(=O)c3ccc(C)o3)=C(O)C(=O)N2c2nnc(C)s2)c1` (stereo not drawn), the inhibition was 92.9% (active).
The result for `COc1ccc(CCNC(=O)COC(=O)C2CC2C)cc1` (stereo not drawn) reads 5.1%.
